Laboratory results taken from the supplement of paper PMC9135407.
“And” between values parts separate entries of the source, which are not always exact repeats. Equal values may be shown once. Where a name gives a salt, the structure may show the parent alone. In all, about 5,800 compounds went through this assay and about 620 (11%) showed activity. The sample holds actives, similar compounds and a random draw of the others, so the mix is not that of the screen.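 The calls were made as follows: active = score above a cut-off or among the top three wells of a plate; in these data no inactive exceeds 0.85.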

System: primary human hepatic stellate cells (donor 1)
Assay: scaled lipid accumulation score (0 = DMSO-like, 1 = nortriptyline-like); higher = stronger HSC inactivation (lipid re-accumulation), active = hit call of the paper
Conditions: 48 h
[1] = library stock concentration: 10 mM
[2] = library stock concentration: 80 uM
[3] = library stock concentration: 400 uM
[4] = library stock concentration: 2 mM
[5] = library stock concentration: 3.33 mM
[6] = library stock concentration: 1 mM

## O=C(NCCCNc1nc(Nc2cccc(NC(=O)N3CCCC3)c2)ncc1I)c1cccs1 [listing 1 of 4 here]
[1]
  scaled lipid accumulation score: 1.2 (active)

## O=C(NCCCNc1nc(Nc2cccc(NC(=O)N3CCCC3)c2)ncc1I)c1cccs1 [listing 2 of 4 here]
[1]
  scaled lipid accumulation score: 0.937 (active)

## O=C(NCCCNc1nc(Nc2cccc(NC(=O)N3CCCC3)c2)ncc1I)c1cccs1 [listing 3 of 4 here]
[2]
  scaled lipid accumulation score: ≤ -0.016 (inactive)
[3]
  scaled lipid accumulation score: ≤ -0.016 (inactive) and ≤ -0.005 (inactive)
[4]
  scaled lipid accumulation score: ≤ -0.016 (inactive) and 0.235 (inactive)
[5]
  scaled lipid accumulation score: 0.048 (inactive)

## O=C(Nc1cccc(Nc2ncc(Br)c(NCCc3c[nH]cn3)n2)c1)N1CCCC1
[1]
  scaled lipid accumulation score: 0.978 (active)

## NCCC(=O)NCCc1c[nH]cn1 [Carcinine]
  scaled lipid accumulation score: 0.074 (inactive)

## O=C(NCCCNc1nc(Nc2cccc(NC(=O)N3CCCC3)c2)ncc1I)c1cccs1 [listing 4 of 4 here]
[1]
  scaled lipid accumulation score: 1.07 (active)

## O=C(Nc1cccc(Nc2ncc(Br)c(NCCc3cnc[nH]3)n2)c1)N1CCCC1
[2]
  scaled lipid accumulation score: ≤ 0 (inactive)
[3]
  scaled lipid accumulation score: ≤ 0 (inactive) and ≤ -0.005 (inactive)
[4]
  scaled lipid accumulation score: ≤ 0 (inactive) and ≤ -0.005 (inactive)
[5]
  scaled lipid accumulation score: ≤ 0 (inactive)
[1]
  scaled lipid accumulation score: 0.029 (inactive) and 0.7 (inactive)

## CC(=O)Oc1ccc2c(c1)CCC1C2CC[C@]2(C)C(=O)CCC12 (some centres undefined) [Estrone acetate]
[1]
  scaled lipid accumulation score: ≤ 0 (inactive)

## CCCCn1c(=O)c2c(ncn2CC(C)=O)n(CCCC)c1=O [Denbufylline]
Library stock concentration: 6.2 mM
  scaled lipid accumulation score: ≤ -0.006 (inactive)

## CCCCc1nc2ccn(Cc3cccs3)c(=O)c2n1Cc1ccc(-c2ccccc2-c2nn[nH]n2)cc1
[1]
  scaled lipid accumulation score: ≤ -0.006 (inactive)

## Cc1cc(C(=O)O)sc1C(N)C(=O)O (centres undefined)
[1]
  scaled lipid accumulation score: 0.007 (inactive)

## CCCn1c(=O)[nH]c(=O)c2[nH]cnc21 [3-n-Propylxanthine]
[1]
  scaled lipid accumulation score: ≤ 0 (inactive)

## CCOC(=O)c1[nH]c2cc(Cl)ccc2c1C(C(=O)NC(C)(C)C)N(C=O)Cc1ccc(Cl)cc1 (centres undefined)
[5]
  scaled lipid accumulation score: ≤ -0.009 (inactive)
[1]
  scaled lipid accumulation score: 0.547 (inactive)

## Nc1nc(SCc2ccc([N+](=O)[O-])cc2)c2ncn([C@@H]3O[C@H](CO)[C@H](O)C3O)c2n1 (stereo partly drawn) [S-(4-Nitrobenzyl)-6-thioguanosine]
[1]
  scaled lipid accumulation score: 0.41 (inactive)

## O=C(O)CCC/C=C\C[C@H]1[C@@H](O)CC(=O)[C@@H]1/C=C/[C@@H](O)CCc1ccccc1 [17-phenyl trinor Prostaglandin D2]
[6]
  scaled lipid accumulation score: ≤ 0 (inactive)

## CNc1nc(-c2ccc3c(N)n[nH]c3c2)cc(N2C[C@@H](C(=O)NC3CCCCC3)CC[C@H]2C)n1
[2]
  scaled lipid accumulation score: ≤ -0.016 (inactive)
[3]
  scaled lipid accumulation score: ≤ -0.016 (inactive)
[4]
  scaled lipid accumulation score: ≤ -0.016 (inactive)
[5]
  scaled lipid accumulation score: ≤ 0 (inactive)
[1]
  scaled lipid accumulation score: 0.741 (inactive) and 0.773 (inactive)

## CN(NC(=O)CC(=O)NN(C)C(=S)c1ccccc1)C(=S)c1ccccc1 [Elesclomol (STA-4783)]
[5]
  scaled lipid accumulation score: ≤ 0 (inactive)
[1]
  scaled lipid accumulation score: ≤ 0 (inactive)

## O=c1cc(-c2ccccc2F)[nH]c2cc3c(cc12)OCO3 [CHM-1 hydrate]
[1]
  scaled lipid accumulation score: 0.875 (active)

## Cn1c(-c2ccc3c(c2)OCO3)cc(=O)c2ccccc21 [Graveoline]
  scaled lipid accumulation score: ≤ 0 (inactive)

## O=C(NC(NC(=S)Nc1ccc(F)c([N+](=O)[O-])c1)C(Cl)(Cl)Cl)C(c1ccccc1)c1ccccc1 (centres undefined)
[2]
  scaled lipid accumulation score: ≤ 0 (inactive)
[3]
  scaled lipid accumulation score: 0.081 (inactive)
[4]
  scaled lipid accumulation score: 0.01 (inactive)
[5]
  scaled lipid accumulation score: ≤ -0.009 (inactive)
[1]
  scaled lipid accumulation score: 0.019 (inactive) and 0.171 (inactive) and 0.352 (inactive)

## O=C(NC1CCNCC1)c1n[nH]cc1NC(=O)c1c(Cl)cccc1Cl
[2]
  scaled lipid accumulation score: 0.367 (inactive)
[3]
  scaled lipid accumulation score: 0.117 (inactive) and 0.282 (inactive)
[4]
  scaled lipid accumulation score: 0.26 (inactive) and 0.49 (inactive)
[5]
  scaled lipid accumulation score: 0.109 (inactive)
[1]
  scaled lipid accumulation score: 0.212 (inactive) and 0.239 (inactive) and 0.462 (inactive)

## C[C@H](CCCO)[C@H]1CC[C@H]2[C@@H]3[C@H](O)C[C@H]4C[C@H](O)CC[C@]4(C)[C@H]3C[C@H](O)[C@]12C [Petromyzonol]
[6]
  scaled lipid accumulation score: 0.043 (inactive)

## Cn1cc(-c2ccc(F)c(C(F)(F)F)c2)nc1C1CCN(c2ncnc3[nH]ncc23)CC1
[2]
  scaled lipid accumulation score: 0.021 (inactive)
[3]
  scaled lipid accumulation score: 0.015 (inactive)
[4]
  scaled lipid accumulation score: 0.054 (inactive)
[1]
  scaled lipid accumulation score: 0.371 (inactive)

## CCc1ccc2c(O)c3c(cc2c1C(=O)OC)C(=O)c1c(O)ccc(O)c1C3=O [Bisanhydrorutilantinone]
[1]
  scaled lipid accumulation score: 0.11 (inactive)

## CCCCC[C@@H](O)/C=C/[C@@H]1[C@@H](C/C=C\CCCC(=O)O)[C@@H](O)C[C@H]1O [15(R)-Prostaglandin F2.alpha.]
[6]
  scaled lipid accumulation score: ≤ 0 (inactive)

## C=C1CC2(O)OC3(CC2C(C)C)C(C)CCC13 (centres undefined) [Curcumol]
[5]
  scaled lipid accumulation score: ≤ 0 (inactive)
[1]
  scaled lipid accumulation score: ≤ 0 (inactive)

## CCn1c(=O)[nH]c2ccccc21
[1]
  scaled lipid accumulation score: ≤ -0.006 (inactive)

## CCn1c2ccccc2c2cc(CNC)ccc21.Cl
[1]
  scaled lipid accumulation score: 0.872 (active)

## CCn1c2ccccc2c2cc(Nc3ccnc(NCCCN4CCOCC4)n3)ccc21
[5]
  scaled lipid accumulation score: 0.673 (inactive)
[1]
  scaled lipid accumulation score: 0.087 (inactive)

## CCCCCCCC/C=C\CCCCCCCC(=O)NCCS(=O)(=O)O [N-Oleoyl Taurine]
[6]
  scaled lipid accumulation score: 0.011 (inactive)

## C[C@@H](Oc1cc(-c2cnn(C3CCNCC3)c2)cnc1N)c1c(Cl)ccc(F)c1Cl [listing 1 of 2 here]
[2]
  scaled lipid accumulation score: ≤ 0 (inactive)
[3]
  scaled lipid accumulation score: 0.145 (inactive)
[4]
  scaled lipid accumulation score: 0.477 (inactive)
[1]
  scaled lipid accumulation score: 0.242 (inactive)

## C[C@@H](Oc1cc(-c2cnn(C3CCNCC3)c2)cnc1N)c1c(Cl)ccc(F)c1Cl [listing 2 of 2 here]
[5]
  scaled lipid accumulation score: 0.909 (active)
[1]
  scaled lipid accumulation score: 0.863 (active)

## CC(Oc1cc(-c2cnn(C3CCNCC3)c2)cnc1N)c1c(Cl)ccc(F)c1Cl [(S)-crizotinib]
[5]
  scaled lipid accumulation score: 0.504 (inactive)
[1]
  scaled lipid accumulation score: 0.396 (inactive)

## CCCCCCCCCCCCCCCCOC[C@H](COP(=O)([O-])OCC[N+]1(C)CCCC1)OC(C)=O [Pyrrolidino PAF C-16]
[6]
  scaled lipid accumulation score: ≤ 0 (inactive)

## C[N+]1(C)CCCC1C(=O)O (centres undefined) [Stachydrine hydrochloride]
  scaled lipid accumulation score: 0.046 (inactive)

## O=C(/C=C\n1cnc(-c2cc(C(F)(F)F)cc(C(F)(F)F)c2)n1)N1CC(F)(F)C1
[5]
  scaled lipid accumulation score: ≤ -0.009 (inactive)
[1]
  scaled lipid accumulation score: 0.294 (inactive)

## CCCCC[C@](C)(O)/C=C/[C@@H]1[C@@H](C/C=C\CCCC(=O)OC)[C@@H](O)C[C@H]1O [15(S)-15-methyl Prostaglandin F2.alpha. methyl ester]
[6]
  scaled lipid accumulation score: ≤ 0 (inactive)
